Measured values as given in PubChem BioAssay AID720531 (The Scripps Research Institute Molecular Screening Center, 2013).
Hit rate of the full screen: of about 1,000 compounds, about 270 (27%) were called active. Cut-off read from the data, not from the text of the source: active = inhibition above about 14%; inactive = the rest. Not all results are given here.

Each compound was assayed against Methyl-CpG-binding domain protein 2 (Homo sapiens) (UniProt Q9UBB5) (assay: MBD2-DBD methyl-oligonucleotide interaction blockers – biochemical, TR-FRET, DNA-binding domain, human, confirmation (AID 720531)). Conditions: TR-FRET MBD2-DBD binding to methylated oligonucleotide; at 4.4 µM; stronger effect = higher value.
Methyl-CpG-binding domain protein 2 (Homo sapiens), sequence (Q9UBB5 whole entry, looked up, the tested form may be a part): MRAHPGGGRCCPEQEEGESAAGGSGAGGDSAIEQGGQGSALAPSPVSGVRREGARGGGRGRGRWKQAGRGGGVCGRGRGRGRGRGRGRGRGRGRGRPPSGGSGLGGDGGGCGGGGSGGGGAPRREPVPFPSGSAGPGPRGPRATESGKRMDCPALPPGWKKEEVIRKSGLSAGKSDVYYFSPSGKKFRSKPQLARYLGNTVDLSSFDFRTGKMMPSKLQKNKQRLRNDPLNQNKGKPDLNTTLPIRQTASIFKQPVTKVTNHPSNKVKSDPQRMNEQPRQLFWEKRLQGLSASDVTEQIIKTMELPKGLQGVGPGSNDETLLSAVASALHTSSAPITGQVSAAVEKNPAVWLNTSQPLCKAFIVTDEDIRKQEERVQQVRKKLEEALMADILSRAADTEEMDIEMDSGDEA

Structure (SMILES)	inhibition
COc1ccc(N2C(=O)/C(=C/c3ccco3)C(=O)NC2=S)cc1	88.4% (active)
O=C1NC(=O)N(Cc2ccco2)C(=O)/C1=C\c1ccc(-c2ccc(F)cc2)o1	4.49% (inactive)
Cc1cc(/C=C2/C(=O)NC(=O)N(Cc3ccco3)C2=O)c(C)n1-c1ccc(C(=O)O)cc1	3.26% (inactive)
